# Source: PubChem BioAssay (Tox21)
# Where “and” joins values, the source holds several entries; their conditions need not be identical. Equal values may be shown once. Where a structure was tested more than once in an assay, its records may differ in their call. Calls of active or inactive are those of the source. Entries that show only a call come without a potency. Unless noted, calls come from the whole dose curve; as a rule, active = well fitted curve in the direction sought with a large enough effect in the repeat runs; inconclusive = weak or mixed curves; inactive = no such curve, though single readings can be large; an effect the other way counts as inactive or inconclusive.
# Tests used:
# [1] = qHTS assay to test for compound auto fluorescence at 535 nm (green) in HEK293 cells (AID 720680)
# [2] = qHTS assay to test for compound auto fluorescence at 460 nm (blue) in HEK293 cell free culture (AID 720681); note: potency is the fitted concentration of half-maximal effect
# In short: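 Test compounds were pinned into cell-free culture medium (DMEM with 10% FBS) and fluorescence was read directly at Ex/Em 405/460 nm. Signals were expressed as fluorescence equivalents of triamterene, with DMSO vehicle as control.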
# [3] = qHTS assay to test for compound auto fluorescence at 535 nm (green) in HEK293 cell free culture (AID 720682)
# In short: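 Fluorescein serves as the green reference fluorophore; each compound's intrinsic emission at 535 nm (excitation 485 nm) is reported as an equivalent amount of that dye, measured in serum-containing DMEM without cells.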
# [4] = qHTS assay to test for compound auto fluorescence at 590 nm (red) in HEK293 cell free culture (AID 720683)
# In short: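 Tox21 10K library compounds were pinned into cell-free DMEM with 10% FBS and fluorescence was read at excitation 540 nm. Activity is expressed as Rose Bengal sodium equivalency.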
# [5] = qHTS assay to test for compound auto fluorescence at 590 nm (red) in HepG2 cell free culture (AID 720684)
# In short: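 Red fluorescence (540 nm excitation, 590 nm emission) was measured after compound transfer into cell-free MEM supplemented with 10% FBS. Values are equivalencies against Rose Bengal sodium.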
# [6] = qHTS assay to test for compound auto fluorescence at 460 nm (blue) in HepG2 cell free culture (AID 720685); note: potency is the fitted concentration of half-maximal effect
# In short: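 Compound (23 nL) or DMSO pinned into cell-free MEM with 10% FBS; blue fluorescence read at 405/460 nm excitation/emission, expressed as auto-fluorescence equivalency to triamterene.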
# [7] = qHTS assay to test for compound auto fluorescence at 535 nm (green) in HepG2 cell free culture (AID 720686)
# [8] = target: Glucocorticoid receptor (Homo sapiens) (UniProt P04150); test: qHTS assay to identify small molecule agonists of the glucocorticoid receptor (GR) signaling pathway (AID 720691; active = well fitted activation curve with a large enough effect in the signal ratio in the repeat runs, not every such curve was filed as active; inconclusive = weak or mixed curves, or effect the other way; inactive = no such curve, though single readings can be large or run the other way; the % refers to the signal ratio); settings: GR-bla HeLa, beta-lactamase reporter ratio, 18 h
# Chain of Glucocorticoid receptor (Homo sapiens) (P04150 whole entry, looked up): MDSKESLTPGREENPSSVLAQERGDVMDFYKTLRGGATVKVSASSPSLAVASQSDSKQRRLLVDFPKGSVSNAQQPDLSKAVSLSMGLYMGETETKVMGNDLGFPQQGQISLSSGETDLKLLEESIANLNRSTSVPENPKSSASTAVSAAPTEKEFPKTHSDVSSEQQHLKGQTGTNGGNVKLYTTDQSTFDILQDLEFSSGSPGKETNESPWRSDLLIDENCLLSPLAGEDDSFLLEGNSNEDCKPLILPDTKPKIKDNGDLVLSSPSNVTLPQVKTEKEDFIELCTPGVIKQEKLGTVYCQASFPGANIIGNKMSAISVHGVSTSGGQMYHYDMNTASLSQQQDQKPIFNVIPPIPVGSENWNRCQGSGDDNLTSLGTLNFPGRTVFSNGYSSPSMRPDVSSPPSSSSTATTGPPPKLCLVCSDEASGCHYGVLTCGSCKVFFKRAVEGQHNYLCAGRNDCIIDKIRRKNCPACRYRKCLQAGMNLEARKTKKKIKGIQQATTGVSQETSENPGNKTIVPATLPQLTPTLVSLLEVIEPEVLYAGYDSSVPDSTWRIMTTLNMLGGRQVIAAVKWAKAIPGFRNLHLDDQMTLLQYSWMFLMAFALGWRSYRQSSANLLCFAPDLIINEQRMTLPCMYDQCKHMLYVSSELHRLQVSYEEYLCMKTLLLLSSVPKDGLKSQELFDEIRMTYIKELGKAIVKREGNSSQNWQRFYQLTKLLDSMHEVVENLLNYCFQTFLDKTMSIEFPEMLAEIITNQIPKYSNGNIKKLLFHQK
# In short: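 Agonist mode in a HeLa line carrying a GRE-controlled beta-lactamase reporter. Compounds act for 18 h at 37 C before a 2 h room-temperature FRET substrate step and fluorescence reading.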
# [9] = target: Glucocorticoid receptor (Homo sapiens) (UniProt P04150); test: qHTS assay to identify small molecule antagonists of the glucocorticoid receptor (GR) signaling pathway (AID 720692; active = well fitted inhibition curve with a large enough effect in the signal ratio in the repeat runs, not every such curve was filed as active; inconclusive = weak or mixed curves, or effect the other way; inactive = no such curve, though single readings can be large or run the other way; the % refers to the signal ratio)
# In short: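 Cells plated, rested 4 h at 37 C/5% CO2; compounds in DMSO pin-transferred; dexamethasone added to 5 nM final; 18 h at 37 C; B/G FRET substrate added, 2 h room temperature; fluorescence measured.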
# [10] = qHTS assay to identify small molecule antagonists of the glucocorticoid receptor (GR) signaling pathway - cell viability counter screen (AID 720693); note: nearly all actives have a fitted effect of over 55% in size
# [11] = qHTS assay for identifying genotoxic compounds that show differential cytotoxicity against isogenic chicken DT40 cell lines with known DNA damage response pathways - wild type cell line (AID 743012); note: nearly all actives have a fitted effect of over 60% in size; note: potency is the fitted concentration of half-maximal effect
# In short: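 Cells (DT40 wild type, 300/well) are treated with DMSO-dissolved compounds after a ~0.5 h pre-incubation and kept 40 h at 37 C/5% CO2. Viability is then measured by CellTiter-Glo luminescence following 30 min at room temperature.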
# [12] = qHTS assay for identifying genotoxic compounds that show differential cytotoxicity against isogenic chicken DT40 cell lines with known DNA damage response pathways - Rev3 mutant cell line (AID 743014); note: nearly all actives have a fitted effect of over 55% in size; note: potency is the fitted concentration of half-maximal effect
# [13] = qHTS assay for identifying genotoxic compounds that show differential cytotoxicity against isogenic chicken DT40 cell lines with known DNA damage response pathways - Rad54/Ku70 mutant cell line (AID 743015); note: nearly all actives have a fitted effect of over 60% in size; note: potency is the fitted concentration of half-maximal effect
# [14] = qHTS assay to identify small molecule antagonists of the androgen receptor (AR) signaling pathway - cell viability counter screen (AID 743033; note: nearly all actives have a fitted effect of over 45% in size)
# [15] = qHTS assay to identify small molecule antagonists of the androgen receptor (AR) signaling pathway using the MDA cell line - cell viability counter screen (AID 743041; note: nearly all actives have a fitted effect of over 45% in size)
# In short: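 MDA-kb2 AR-luc human breast carcinoma cells (MMTV-luciferase, AR/GR responsive) were treated with compounds plus R1881 agonist for 16 h at 37 °C. Viability was read as CellTiter-Fluor fluorescence in the same wells as the reporter assay.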
# [16] = qHTS assay to test for compound auto fluorescence at 460 nm (blue) in HepG2 cells (AID 720687)
# In short: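 Cells (2,000/well in MEM with 10% FBS) attached overnight at 37 C, then were exposed to compound or DMSO for 1 hr at 37 C, 5% CO2. Fluorescence read at Ex/Em 405/460 nm, expressed as triamterene-equivalent signal.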
# [17] = target: Androgen receptor (Homo sapiens) (UniProt P10275); test: qHTS assay to identify small molecule antagonists of the androgen receptor (AR) signaling pathway (AID 743035; active = well fitted inhibition curve with a large enough effect in the signal ratio in the repeat runs, not every such curve was filed as active; inconclusive = weak or mixed curves, or effect the other way; inactive = no such curve, though single readings can be large or run the other way; the % refers to the signal ratio)
# Chain of Androgen receptor (Homo sapiens) (P10275 whole entry, looked up): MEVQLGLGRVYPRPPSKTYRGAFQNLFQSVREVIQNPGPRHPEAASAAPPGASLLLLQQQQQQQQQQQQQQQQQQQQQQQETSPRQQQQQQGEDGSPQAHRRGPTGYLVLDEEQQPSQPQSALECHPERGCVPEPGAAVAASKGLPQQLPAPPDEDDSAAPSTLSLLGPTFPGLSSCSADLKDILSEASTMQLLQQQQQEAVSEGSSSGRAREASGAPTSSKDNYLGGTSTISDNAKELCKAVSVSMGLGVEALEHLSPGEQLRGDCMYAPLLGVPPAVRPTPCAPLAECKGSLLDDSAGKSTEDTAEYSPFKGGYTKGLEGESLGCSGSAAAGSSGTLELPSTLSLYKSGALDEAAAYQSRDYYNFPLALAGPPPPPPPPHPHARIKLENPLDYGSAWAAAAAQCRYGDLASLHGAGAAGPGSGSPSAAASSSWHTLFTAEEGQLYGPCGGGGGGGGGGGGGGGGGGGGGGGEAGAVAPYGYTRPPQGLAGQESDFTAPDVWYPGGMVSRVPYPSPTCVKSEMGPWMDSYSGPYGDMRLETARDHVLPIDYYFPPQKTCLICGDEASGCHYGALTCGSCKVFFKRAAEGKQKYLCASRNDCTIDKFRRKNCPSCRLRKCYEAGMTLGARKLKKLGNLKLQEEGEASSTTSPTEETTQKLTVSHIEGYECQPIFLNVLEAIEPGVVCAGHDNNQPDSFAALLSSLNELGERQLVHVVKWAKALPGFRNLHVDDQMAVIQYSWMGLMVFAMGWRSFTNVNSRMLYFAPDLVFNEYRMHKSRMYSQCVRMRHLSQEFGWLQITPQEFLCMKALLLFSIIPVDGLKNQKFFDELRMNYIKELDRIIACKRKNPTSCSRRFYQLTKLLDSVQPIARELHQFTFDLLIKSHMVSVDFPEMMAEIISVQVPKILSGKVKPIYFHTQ
# In short: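 Antagonism is scored as loss of R1881-driven beta-lactamase reporter expression in HEK293 cells carrying the reporter under a UAS element, after 16 h co-treatment at 37C and a 2 h room-temperature FRET substrate read.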
# [18] = target: Androgen receptor (Homo sapiens) (UniProt P10275); test: qHTS assay to identify small molecule agonists of the androgen receptor (AR) signaling pathway (AID 743036; active = well fitted activation curve with a large enough effect in the signal ratio in the repeat runs, with a control signal flat, not every such curve was filed as active; inconclusive = weak or mixed curves, or effect the other way; inactive = no such curve, though single readings can be large or run the other way; the % refers to the signal ratio)
# In short: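 Fluorescence from a beta-lactamase FRET substrate served as read-out in AR-UAS-bla GripTite HEK293 cells. Cells were treated with DMSO-dissolved compounds for 16 h at 37C, then with LiveBLAzer B/G substrate for 2 h at room temperature.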
# [19] = target: Androgen receptor (Homo sapiens) (UniProt P10275); test: qHTS assay to identify small molecule agonists of the androgen receptor (AR) signaling pathway using the MDA cell line (AID 743040; note: nearly all actives have a fitted effect of over 20% in size)
# In short: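 MDA-kb2 breast carcinoma cells stably carrying an MMTV-driven luciferase reporter (AR- and GR-responsive) were seeded and held 5 h at 37C, 0% CO2, then exposed to compounds in DMSO for 16 h. Luminescence was read 30 min after ONE-Glo addition.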
# [20] = target: Androgen receptor (Homo sapiens) (UniProt P10275); test: qHTS assay to identify small molecule antagonists of the androgen receptor (AR) signaling pathway using the MDA cell line (AID 743042; note: nearly all actives have a fitted effect of over 55% in size)
# In short: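 MDA-kb2 cells (human breast carcinoma, stably carrying an MMTV-luciferase reporter responsive to AR and GR) were plated at 3,000 cells/well and preincubated 5 hr at 37C, then given compound plus R1881 agonist for 16 h. ONE-Glo luminescence was read.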
# [21] = activation: at 62.4 µM (top of the series) unless noted
# Tags give direction and shape of the fitted curve or compound fluorescence and quenching.
smiles,measurement,setting,value
CC(=O)Nc1ccc(C(=O)O)cc1,outcome,[1],inactive
same,Potency,[2],inactive
same,outcome,[3],inactive
same,outcome,[4],inactive
same,outcome,[5],inactive
same,Potency,[6],inactive
same,outcome,[7],inactive
same,Potency,[8]; [21],inactive
same,Potency,[9],inactive
same,Potency,[10],inactive
same,Potency,[11],inactive
same,Potency,[12],inactive
same,Potency,[13],inactive
same,Potency,[14],inactive
same,Potency,[15],inactive
CC[Si](OC(C)=O)(OC(C)=O)OC(C)=O,outcome,[1],inactive
same,Potency,[2],inactive
same,outcome,[3],inactive
same,outcome,[4],inactive
same,Potency,[6],inactive
same,outcome,[7],inactive
same,outcome,[16],inactive
same,Potency,[10],inactive
same,Potency,[11],inactive
same,Potency,[12],inactive
same,Potency,[13],inactive
same,Potency,[14],inactive
same,Potency,[15],inactive
C=C1C2CCC(C2)C1(C)C (configuration not stated),outcome,[1],inactive
same,Potency,[2],inactive
same,outcome,[3],inactive
same,outcome,[4],inactive
same,outcome,[5],inactive
same,Potency,[6],inactive
same,outcome,[7],inactive
same,Potency,[8]; [21],inactive
same,Potency,[9],inactive
same,Potency,[10],inactive
same,Potency,[11],inactive
same,Potency,[12],inactive
same,Potency,[13],inactive
same,Potency,[14],inactive
same,Potency,[15],inactive
COC(=O)Nc1nc2ccc(Sc3ccccc3)cc2[nH]1,Potency,[2],inactive
same,outcome,[3],inactive
same,outcome,[4],inactive
same,outcome,[5],inactive
same,Potency,[6],inactive
same,outcome,[7],inactive
same,outcome,[16],inactive
same,activation,[8]; [21],2.86% [inconclusive] [at 29.2 µM] (active)
same,activation,[8]; at 62.4 µM (top of the series),2.36% (inactive)
same,Potency,[10],inactive
same,Potency,[11],403 nM (active) and 217 nM (active)
same,Potency,[12],285 nM (active) and 217 nM (active)
same,Potency,[13],403 nM (active) and 386 nM (active)
same,Potency,[14],inactive
same,Potency,[15],inactive
Cc1cc(Cc2ccc(N)c(C)c2)ccc1N,outcome,[1],inactive
same,Potency,[2],inactive
same,outcome,[3],inactive
same,outcome,[4],inactive
same,Potency,[6],inactive
same,outcome,[7],inactive
same,outcome,[16],inactive
same,Potency,[8]; [21],inactive
same,Potency,[9],inactive
same,Potency,[10],inactive
same,Potency,[11],61.1 µM (active)
same,Potency,[12],68.6 µM (active) and 54.5 µM (active)
same,Potency,[13],61.1 µM (active) and 68.6 µM (active)
same,Potency,[14],inactive
same,Potency,[15],inactive
CC(C)Cc1ccccc1,outcome,[1],inactive
same,Potency,[2],inactive
same,outcome,[3],inactive
same,outcome,[4],inactive
same,Potency,[6],inactive
same,outcome,[7],inactive
same,outcome,[16],inactive
same,Potency,[8]; [21],inactive
same,Potency,[9],inactive
same,Potency,[10],inactive
same,Potency,[11],inactive
same,Potency,[12],inactive
same,Potency,[13],inactive
same,Potency,[14],inactive
same,Potency,[15],inactive
Nc1nc2ncc(CNc3ccc(C(=O)N[C@@H](CCC(=O)O)C(=O)O)cc3)nc2c(=O)[nH]1,outcome,[1],inactive
same,Potency,[2],35.5 µM (active)
same,outcome,[3],inactive
same,outcome,[4],inactive
same,Potency,[6],35.5 µM [fluorescent] (active)
same,outcome,[7],inactive
same,Potency,[8]; [21],inactive
same,Potency,[9],inactive
same,Potency,[10],inactive
same,Potency,[11],inactive
same,Potency,[12],inactive
same,Potency,[13],inactive
same,Potency,[14],inactive
same,outcome,[17],inactive
same,outcome,[18],inactive
same,outcome,[19],inactive
same,Potency,[15],inactive
same,outcome,[20],inactive
NCCNCCNCCNCCN,outcome,[1],inactive
same,Potency,[2],inactive
same,outcome,[3],inactive
same,outcome,[4],inactive
same,Potency,[6],inactive
same,outcome,[7],inactive
same,Potency,[8]; [21],inactive
same,Potency,[9],inactive
same,Potency,[10],inactive
same,Potency,[11],inactive
same,Potency,[13],inactive
same,Potency,[14],inactive
same,outcome,[17],inactive
same,outcome,[18],inactive
same,outcome,[19],inactive
same,Potency,[15],inactive
same,outcome,[20],inactive
O=C(Oc1ccccc1)c1ccc(O)cc1,outcome,[1],inactive
same,Potency,[2],inactive
same,outcome,[3],inactive
same,outcome,[4],inactive
same,outcome,[5],inactive
same,Potency,[6],inactive
same,outcome,[7],inactive
same,Potency,[8]; [21],inactive
same,Potency,[10],inactive
same,Potency,[11],inactive
same,Potency,[12],inactive
same,Potency,[13],inactive
same,Potency,[14],inactive
same,Potency,[15],inactive
CC1Cc2ccccc2N1NC(=O)c1ccc(Cl)c(S(N)(=O)=O)c1 (configuration not stated),outcome,[1],inactive
same,Potency,[2],inactive
same,outcome,[3],inactive
same,outcome,[4],inactive
same,Potency,[6],inactive
same,outcome,[7],inactive
same,outcome,[16],inactive
same,Potency,[10],inactive
same,Potency,[11],inactive
same,Potency,[12],inactive
same,Potency,[13],inactive
same,Potency,[14],inactive
same,Potency,[15],inactive
Nc1cc(-c2ccncc2)c[nH]c1=O,outcome,[1],inactive
same,Potency,[2],inactive
same,outcome,[3],inactive
same,outcome,[4],inactive
same,Potency,[6],inactive
same,outcome,[7],inactive
same,outcome,[16],inactive
same,Potency,[8]; [21],inactive
same,Potency,[10],inactive
same,Potency,[11],inactive
same,Potency,[12],inactive
same,Potency,[13],inactive
same,Potency,[14],inactive
same,outcome,[17],inactive
same,outcome,[18],inactive
same,outcome,[19],inactive
same,Potency,[15],inactive
same,outcome,[20],inactive
CC(C)(C)C(=O)C1C(=O)c2ccccc2C1=O,outcome,[1],inactive
same,Potency,[2],inactive
same,outcome,[3],inactive
same,outcome,[4],inactive
same,outcome,[5],inactive
same,Potency,[6],inactive
same,outcome,[7],inactive
same,Potency,[8]; [21],inactive
same,Potency,[10],inactive
same,Potency,[11],60.5 µM (active) and 12.2 µM (active)
same,Potency,[12],inactive and 13.7 µM (active)
same,Potency,[13],13.7 µM (active)
same,Potency,[14],inactive
CCCCCCCCCCCCOCC1CO1 (configuration not stated),outcome,[1],inactive
same,Potency,[2],inactive
same,outcome,[3],inactive
same,outcome,[4],inactive
same,Potency,[6],inactive
same,outcome,[7],inactive
same,outcome,[16],inactive
same,Potency,[8]; [21],inactive
same,Potency,[9],inactive
same,Potency,[10],inactive
same,Potency,[11],inactive
same,Potency,[12],inactive
same,Potency,[13],inactive
same,Potency,[14],inactive
same,Potency,[15],inactive
NCc1cccc(CN)c1,outcome,[1],inactive
same,Potency,[2],inactive
same,outcome,[3],inactive
same,outcome,[4],inactive
same,outcome,[5],inactive
same,Potency,[6],inactive
same,outcome,[7],inactive
same,Potency,[8]; [21],inactive
same,Potency,[9],inactive
same,Potency,[10],inactive
same,Potency,[11],inactive
same,Potency,[12],inactive
same,Potency,[13],inactive
same,Potency,[14],inactive
same,Potency,[15],inactive
Cn1c([N+](=O)[O-])cnc1COC(N)=O,outcome,[1],inactive
same,Potency,[2],inactive
same,outcome,[3],inactive
same,outcome,[4],inactive
same,outcome,[5],inactive
same,Potency,[6],inactive
same,outcome,[7],inactive
same,Potency,[8]; [21],inactive
same,Potency,[9],inactive
same,Potency,[10],inactive
same,Potency,[11],inactive
same,Potency,[12],inactive
same,Potency,[13],inactive
same,Potency,[14],inactive
same,Potency,[15],inactive
CC1(C)CC(N=C=O)CC(C)(CN=C=O)C1 (configuration not stated),Potency,[2],inactive
same,outcome,[3],inactive
same,outcome,[4],inactive
same,Potency,[6],inactive
same,outcome,[7],inactive
same,Potency,[10],inactive
same,Potency,[11],inactive
same,Potency,[12],inactive
same,Potency,[13],inactive
same,Potency,[14],inactive
same,Potency,[15],inactive
